# Experimental data: PubChem BioAssay (NCATS)
# Inconclusive results are not listed. Activity calls are given as the source filed them. Unless noted, the call rests on the fitted dose curve; in most records, active means well fitted curve in the direction sought with a large enough effect; inconclusive means small, poorly fitted or top-dose-only effect, or another doubt; inactive means no such curve, though single readings can be large; an effect the other way counts as inactive or inconclusive.
# What was measured:
# [1] = molecular target: Lysosomal acid glucosylceramidase (Homo sapiens) (UniProt P04062); test: Glucocerebrosidase-p2 (AID 348; in the data active means potency below about 10 µM; further: potency means the concentration at half of the fitted maximal effect); conditions: purified GBA, blue fluorogenic substrate, 40 min
# Procedure, shortened: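 Compounds titrated from 0.6 nM upwards against 0.2 nM enzyme in pH 5.9 citric acid/KH2PO4, taurocholate, tween-20; blue fluorogenic substrate 80 uM, 40 min room temperature, stopped and read Ex 365/Em 440 for AC50.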
# [2] = AP1 Signaling Pathway (AID 357; active means well fitted curve in either direction with a large enough effect, not every such curve was filed as active;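 further: ME-180 reporter cells stimulated with EGF at its EC50 level; on the % scale 0 is the no-effect control and ±100 the full control effect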); conditions: ME-180 AP-1-bla reporter, EGF-induced, beta-lactamase ratio, 5 h; at 7.69 µM (top of the series) unless noted
# Procedure, shortened: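 Read-out was the 460nm/530nm emission ratio (excitation 405nm) after CCF4 loading for 2.5 hours at room temperature. Cells carried an AP-1-driven beta-lactamase reporter, were stimulated with EC50 EGF plus compound for 5 hours, and AC50 values came from titrations.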
# [3] = molecular target: Cytochrome P450 1A2 (Homo sapiens) (UniProt P05177); test: p450-cyp1a2 (AID 410; calls by dose curve; further: potency means the concentration at half of the fitted maximal effect); conditions: recombinant CYP1A2, luciferin-ME demethylation, luminescence; series mostly up to 57 µM
# Procedure, shortened: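 Inhibition was calculated relative to 57 uM furafylline (full inhibition). The reaction used human CYP1A2 at 20nM with Luciferin-ME at its Km, 100uM, driven by an NADPH-regenerating system for 60 min at room temperature.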
# [4] = NFAT Signaling Pathway (AID 444; active means well fitted curve in either direction with a large enough effect, not every such curve was filed as active;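 further: carbachol stimulus at about its EC50 of 1 µM final; on the % scale 0 is the no-effect control and ±100 the full control effect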); conditions: Jurkat NFAT-bla M1, carbachol, beta-lactamase ratio, 5 h; at 7.69 µM (top of the series) unless noted
# Procedure, shortened: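 Read-out: CCF4 FRET ratio (460 nm/530 nm) after 1 h RT dye loading, used for %activity and AC50 from titration series. Cells: Jurkat NFAT-β-lactamase/M1 line, treated with compound plus 1 uM carbachol for 5 h, 37 °C.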
# [5] = Stat Signaling Pathway (AID 446; active means well fitted curve in either direction with a large enough effect, not every such curve was filed as active;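 further: ME-180 cervical cancer cells given 40 pM IL-6 alongside compound; SIE-controlled beta-lactamase reporter measured as 460/530 nm FRET emission ratio; on the % scale 0 is the no-effect control and ±100 the full control effect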); conditions: ME-180 (cervical carcinoma) SIE beta-lactamase reporter, IL-6 stimulated, 5 h; at 7.69 µM (top of the series) unless noted
# Procedure, shortened: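 IL-6/STAT signaling read in ME-180 cells via an SIE beta-lactamase reporter. Stimulus was 40 pM IL-6 (its AC50) for 5 hrs, so both activation and inhibition register.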
# [6] = molecular target: Glucocorticoid receptor (Homo sapiens) (UniProt P04150); test: GR-GFP Redistribution (AID 450;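 active means compounds whose dose series gives a full or clear partial fitted curve of increased nuclear translocation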; further: potency means the concentration at half of the fitted maximal effect); conditions: U2OS GR-GFP nuclear translocation, laser cytometry, 2 h
# [7] = molecular target: Mitogen-activated protein kinase 10 (Mus musculus) (UniProt Q61831); test: JNK3 AlphaScreen Assay (AID 530; active means well fitted curve in either direction with a large enough effect, not every such curve was filed as active;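 further: kinase came from lysate of stimulated human HepG2 cells; signal reports phosphorylation of biotinylated GST-cJun 1-79 at Ser73 with 10 µM ATP; on the % scale 0 is the no-effect control and ±100 the full control effect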); conditions: JNK3 lysate, c-Jun phosphorylation; series mostly up to 57.1 µM
# Procedure, shortened: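 Room-temperature AlphaScreen kinase assay; pre-activated HepG2 lysate as JNK3 source, biotin-GST-cJun(1-79) substrate, 10 uM ATP, compound 15 min preincubation.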
# [8] = molecular target: Cytochrome P450 3A4 (Homo sapiens) (UniProt P08684); test: qHTS Assay for Inhibitors and Substrates of Cytochrome P450 3A4 (AID 884); conditions: recombinant CYP3A4, Luciferin-PPXE luminescence; series mostly up to 57.1 µM; further: potency means the concentration at half of the fitted maximal effect; nearly all actives have a fitted effect of over 50% in size
# Procedure, shortened: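 20 nM human CYP3A4 with 25 uM Luciferin-PPXE (at KM) in 200 mM KPO4, preincubated 10 min with compound; NADPH regeneration started a 60 min RT reaction. Luciferin detected by luminescence, normalized to 57 uM ketoconazole as full inhibition.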
# [9] = molecular target: Cytochrome P450 3A4 (Homo sapiens) (UniProt P08684); test: qHTS Assay for Activators of Cytochrome P450 3A4 (AID 885); conditions: recombinant CYP3A4, Luciferin-PPXE luminescence, 60 min; series mostly up to 57.1 µM; further: nearly all actives have a fitted effect of over 65% in size
# Procedure, shortened: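 Quantitative HTS format: compounds preincubated with 20nM human CYP3A4 and Luciferin-PPXE substrate at KM, reaction started by NADPH regeneration, stopped after 60 min, luciferase luminescence read 20 min later.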
# [10] = qHTS Assay for Lipid Storage Modulators (AID 1519; calls by dose curve); conditions: Drosophila S3 cells, BODIPY lipid droplet/cell ratio, laser cytometry, cells loaded with oleic acid; for activity change, negative = inhibition: at 57.5 µM (top of the series)
# Procedure, shortened: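 Cells seeded at 5,000 per well were treated with compounds over a concentration series and loaded with oleic acid (400 uM, as added). Lipid droplet fluorescence (488 nm excitation, 500-530 nm channel) was read by laser-scanning cytometry and normalized to 20 uM Triacsin C.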
# [11] = molecular target: Dual specificity protein kinase CLK4 (Homo sapiens) (UniProt Q9HAZ1); test: qHTS Assay for Inhibitors of CDC-like Kinase 4 (ADP-Glo Assay) (AID 1771); conditions: recombinant CLK4, ADP-Glo luminescence; series mostly up to 80 µM; further: nearly all actives have a fitted effect of over 70% in size; further: potency means the concentration at half of the fitted maximal effect
# Procedure, shortened: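 Kinase reaction: Clk4 at 25 nM, RS repeat peptide substrate at 100 uM, ATP at 1 uM, 1 hr, room temperature. Product ADP detected as luciferase signal via ADP-Glo.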
# [12] = Primary qHTS for small molecule stabilizers of the endoplasmic reticulum resident proteome: Secreted ER Calcium Modulated Protein (SERCaMP) assay (AID 1508630); conditions: SH-SY5Y GLuc-SERCaMP (Gaussia luciferase released on ER calcium loss) secretion, thapsigargin, luminescence; series mostly up to 38.4 µM; further: on the % scale 0 is the no-effect control and ±100 the full control effect
# Procedure, shortened: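 GLuc-SERCaMP-expressing SH-SY5Y cells, pretreated 16 h with compound, are challenged with thapsigargin to empty ER calcium stores; after 4 h, coelenterazine is added directly to the medium and luminescence is imaged.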
# [13] = molecular target: Rap guanine nucleotide exchange factor 4 (Homo sapiens) (UniProt Q8WZA2); test: Confirmatory qHTS for antagonist of cAMP-regulated guanine nucleotide exchange factor 4 (EPAC2) (AID 1645885); conditions: EPAC2 Rap1B-BODIPY-GDP exchange fluorescence, biochemical; series mostly up to 114 µM; further: nearly all actives have a fitted effect of over 25% in size; further: potency means the concentration at half of the fitted maximal effect
# [14] = molecular target: Glucocorticoid receptor (Homo sapiens) (UniProt P04150); test: GR-EFC Redistribution (AID 451; calls by dose curve; further: potency means the concentration at half of the fitted maximal effect); conditions: CHO-K1 GR-EFC translocation, beta-gal luminescence, 2 h
# Procedure, shortened: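 Translocation of GR-ED fusion to nuclear EA restores b-gal, read by luminescence after 1 h room-temperature detection. Engineered CHO-K1 biosensor cells, 1,000/well, exposed 2 h at 37 C to titrations up to 46 uM final.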
# [15] = molecular target: Rap guanine nucleotide exchange factor 3 (Homo sapiens) (UniProt O95398); test: Confirmatory qHTS for agonist of cAMP-regulated guanine nucleotide exchange factor 3 (EPAC1) (AID 1645881); conditions: EPAC1 Rap1B BODIPY-GDP exchange fluorescence, 100% = cAMP control response; series mostly up to 154 µM;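 further: EPAC1 catalysed release of BODIPY-GDP from Rap1B seen as fluorescence loss; nearly all actives have a fitted effect of over 75% in size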
# [16] = molecular target: Rap guanine nucleotide exchange factor 4 (Homo sapiens) (UniProt Q8WZA2); test: Confirmatory qHTS for agonist of cAMP-regulated guanine nucleotide exchange factor 4 (EPAC2) (AID 1645884); conditions: EPAC2 GEF activity, Rap1B-BODIPY-GDP fluorescence, percent relative to cAMP agonist control; series mostly up to 154 µM;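 further: nucleotide exchange releases bodipy-GDP from Rap1 and this lowers its fluorescence; on the % scale 0 is the no-effect control and ±100 the full control effect; nearly all actives have a fitted effect of over 65% in size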
# [17] = molecular target: 3',5'-cyclic-AMP phosphodiesterase 4B (Homo sapiens) (UniProt Q07343); test: qHTS Assay for Inhibitors of PDE-IV (AID 607; active means well fitted activation curve with a large enough effect in the main read-out, with a control signal flat, not every such curve was filed as active; further: % of control where 0% means no effect); conditions: HEK293 ACTOne CNG channel cells, membrane potential fluorescence; series mostly up to 22.9 µM
# Procedure, shortened: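 Live HEK293 cells with a modified cyclic nucleotide-gated (CNG) channel report intracellular cAMP via membrane-potential dye fluorescence (ex 535/em 590 nm). Endogenous PDE-IV was targeted. Compounds were tested at up to 22.9 uM final; RO 20-1724 100 uM served as control.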
# [18] = molecular target: Dual specificity protein kinase CLK4 (Homo sapiens) (UniProt Q9HAZ1); test: qHTS Assay for Inhibitors of CDC-like Kinase 4 (Kinase-Glo Assay) (AID 1770); conditions: recombinant Clk4, Kinase-Glo ATP depletion luminescence; series mostly up to 66.7 µM; further: on the % scale 0 is the no-effect control and ±100 the full control effect; nearly all actives have a fitted effect of over 65% in size
# Procedure, shortened: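 Luminescent ATP-depletion read-out (Kinase-Glo) after 4.5 h room-temperature reaction of Clk4 (25 nM final) with RS peptide (100 uM) and ATP (1 uM), pH 7.5 Tris buffer with MgCl2 and DTT.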
# [19] = molecular target: Dual specificity protein kinase CLK4 (Homo sapiens) (UniProt Q9HAZ1); test: qHTS Assay for Inhibitors of CDC-like Kinase 4 (ADP-FP Assay) (AID 1795); conditions: Transcreener ADP fluorescence polarization; series mostly up to 50 µM;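 further: recombinant human CLK4 phosphorylating RS repeat peptide at 1 µM ATP; on the % scale 0 is the no-effect control and ±100 the full control effect; nearly all actives have a fitted effect of over 60% in size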
# Procedure, shortened: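 Kinase activity was measured as ADP production using Transcreener orange tracer (4 nM) and ADP antibody (1 ug/mL) fluorescence polarization, with ADP calculated from a calibration curve. The 1 h reaction contained 6.25 nM Clk4, 1 uM ATP and 100 uM RS peptide at pH 7.5 with Mg2+.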
# [20] = molecular target: Ubiquitin carboxyl-terminal hydrolase 1 (Homo sapiens) (UniProt O94782); test: Inhibitors of USP1/UAF1: Pilot qHTS (AID 504865); conditions: purified USP1/UAF1, Ub-rhodamine cleavage fluorescence; series mostly up to 54.9 µM;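 further: rhodamine fluorescence freed from ubiquitin-rhodamine substrate followed over time; top concentration of the series differs between compounds; on the % scale 0 is the no-effect control and ±100 the full control effect; nearly all actives have a fitted effect of over 35% in size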
# Procedure, shortened: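 Deubiquitinase activity followed as kinetic rhodamine fluorescence release from 150 nM Ub-Rho. 1 nM USP1/UAF1 with compound, after 15 min room-temperature preincubation, in HEPES pH 7.8 buffer containing TCEP, EDTA, BSA and Tween-20.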
# [21] = measured here: cell count channel max response
# [22] = measured here: lipid channel max response
# Chain of Dual specificity protein kinase CLK4 (Homo sapiens) (Q9HAZ1 whole entry, looked up): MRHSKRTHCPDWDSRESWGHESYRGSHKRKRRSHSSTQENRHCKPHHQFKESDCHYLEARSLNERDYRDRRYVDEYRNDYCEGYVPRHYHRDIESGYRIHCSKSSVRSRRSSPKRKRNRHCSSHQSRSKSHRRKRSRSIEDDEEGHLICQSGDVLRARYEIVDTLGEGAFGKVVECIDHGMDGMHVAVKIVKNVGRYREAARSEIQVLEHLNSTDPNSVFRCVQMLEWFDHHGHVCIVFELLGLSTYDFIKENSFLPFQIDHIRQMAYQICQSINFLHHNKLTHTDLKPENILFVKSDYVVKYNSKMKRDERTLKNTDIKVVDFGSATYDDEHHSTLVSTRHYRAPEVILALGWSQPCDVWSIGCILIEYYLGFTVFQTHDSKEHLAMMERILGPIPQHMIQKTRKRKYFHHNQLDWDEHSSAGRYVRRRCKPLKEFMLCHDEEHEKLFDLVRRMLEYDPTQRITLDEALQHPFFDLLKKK
# Chain of Cytochrome P450 3A4 (Homo sapiens) (P08684 whole entry, looked up): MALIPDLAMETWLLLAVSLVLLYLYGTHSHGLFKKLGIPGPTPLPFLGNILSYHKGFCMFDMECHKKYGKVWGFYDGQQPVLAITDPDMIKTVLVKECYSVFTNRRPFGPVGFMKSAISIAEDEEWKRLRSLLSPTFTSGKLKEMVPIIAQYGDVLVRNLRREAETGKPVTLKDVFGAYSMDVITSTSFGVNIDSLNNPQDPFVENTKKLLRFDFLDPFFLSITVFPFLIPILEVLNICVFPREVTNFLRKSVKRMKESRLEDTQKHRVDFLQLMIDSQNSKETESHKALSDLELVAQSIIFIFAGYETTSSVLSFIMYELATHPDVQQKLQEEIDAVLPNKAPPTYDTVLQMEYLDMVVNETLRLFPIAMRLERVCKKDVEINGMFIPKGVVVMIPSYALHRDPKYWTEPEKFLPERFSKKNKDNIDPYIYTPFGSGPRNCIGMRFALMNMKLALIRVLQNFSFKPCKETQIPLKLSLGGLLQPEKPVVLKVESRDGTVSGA
# Chain of Cytochrome P450 1A2 (Homo sapiens) (P05177 whole entry, looked up): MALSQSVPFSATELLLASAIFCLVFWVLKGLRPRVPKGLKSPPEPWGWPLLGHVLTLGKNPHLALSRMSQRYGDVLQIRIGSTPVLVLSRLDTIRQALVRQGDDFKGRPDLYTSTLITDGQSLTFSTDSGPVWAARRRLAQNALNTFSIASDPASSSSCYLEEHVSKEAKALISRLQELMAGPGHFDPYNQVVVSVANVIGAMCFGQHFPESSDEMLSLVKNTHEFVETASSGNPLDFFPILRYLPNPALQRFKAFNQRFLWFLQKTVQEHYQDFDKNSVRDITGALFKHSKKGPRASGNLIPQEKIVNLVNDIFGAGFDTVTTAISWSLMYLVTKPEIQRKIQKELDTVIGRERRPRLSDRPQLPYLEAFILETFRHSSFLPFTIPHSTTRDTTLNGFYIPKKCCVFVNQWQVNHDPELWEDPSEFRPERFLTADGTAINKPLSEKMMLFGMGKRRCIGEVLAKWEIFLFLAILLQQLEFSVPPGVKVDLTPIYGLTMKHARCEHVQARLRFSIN
# Chain of Glucocorticoid receptor (Homo sapiens) (P04150 whole entry, looked up, the tested form may be a part): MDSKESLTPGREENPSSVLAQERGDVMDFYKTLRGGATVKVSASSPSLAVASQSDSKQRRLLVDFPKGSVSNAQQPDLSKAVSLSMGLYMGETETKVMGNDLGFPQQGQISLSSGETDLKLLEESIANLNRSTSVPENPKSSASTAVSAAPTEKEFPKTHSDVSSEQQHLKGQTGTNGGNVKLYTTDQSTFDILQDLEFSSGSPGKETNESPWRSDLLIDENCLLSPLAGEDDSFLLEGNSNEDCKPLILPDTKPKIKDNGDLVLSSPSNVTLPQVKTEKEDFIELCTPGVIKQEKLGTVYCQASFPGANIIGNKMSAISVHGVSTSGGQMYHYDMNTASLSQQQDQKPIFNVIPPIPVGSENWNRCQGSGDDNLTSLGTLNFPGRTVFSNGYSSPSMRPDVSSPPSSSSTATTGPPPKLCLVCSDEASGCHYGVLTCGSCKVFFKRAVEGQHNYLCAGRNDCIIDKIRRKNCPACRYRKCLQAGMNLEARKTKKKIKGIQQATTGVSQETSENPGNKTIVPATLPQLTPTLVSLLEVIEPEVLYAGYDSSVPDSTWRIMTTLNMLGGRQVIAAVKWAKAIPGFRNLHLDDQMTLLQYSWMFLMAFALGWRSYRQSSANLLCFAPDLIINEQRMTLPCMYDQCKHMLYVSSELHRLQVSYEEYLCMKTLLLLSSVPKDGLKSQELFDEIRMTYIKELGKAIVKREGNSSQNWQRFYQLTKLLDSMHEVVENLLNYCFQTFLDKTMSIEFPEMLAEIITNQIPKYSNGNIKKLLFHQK
# Chain of Rap guanine nucleotide exchange factor 4 (Homo sapiens) (Q8WZA2 whole entry, looked up): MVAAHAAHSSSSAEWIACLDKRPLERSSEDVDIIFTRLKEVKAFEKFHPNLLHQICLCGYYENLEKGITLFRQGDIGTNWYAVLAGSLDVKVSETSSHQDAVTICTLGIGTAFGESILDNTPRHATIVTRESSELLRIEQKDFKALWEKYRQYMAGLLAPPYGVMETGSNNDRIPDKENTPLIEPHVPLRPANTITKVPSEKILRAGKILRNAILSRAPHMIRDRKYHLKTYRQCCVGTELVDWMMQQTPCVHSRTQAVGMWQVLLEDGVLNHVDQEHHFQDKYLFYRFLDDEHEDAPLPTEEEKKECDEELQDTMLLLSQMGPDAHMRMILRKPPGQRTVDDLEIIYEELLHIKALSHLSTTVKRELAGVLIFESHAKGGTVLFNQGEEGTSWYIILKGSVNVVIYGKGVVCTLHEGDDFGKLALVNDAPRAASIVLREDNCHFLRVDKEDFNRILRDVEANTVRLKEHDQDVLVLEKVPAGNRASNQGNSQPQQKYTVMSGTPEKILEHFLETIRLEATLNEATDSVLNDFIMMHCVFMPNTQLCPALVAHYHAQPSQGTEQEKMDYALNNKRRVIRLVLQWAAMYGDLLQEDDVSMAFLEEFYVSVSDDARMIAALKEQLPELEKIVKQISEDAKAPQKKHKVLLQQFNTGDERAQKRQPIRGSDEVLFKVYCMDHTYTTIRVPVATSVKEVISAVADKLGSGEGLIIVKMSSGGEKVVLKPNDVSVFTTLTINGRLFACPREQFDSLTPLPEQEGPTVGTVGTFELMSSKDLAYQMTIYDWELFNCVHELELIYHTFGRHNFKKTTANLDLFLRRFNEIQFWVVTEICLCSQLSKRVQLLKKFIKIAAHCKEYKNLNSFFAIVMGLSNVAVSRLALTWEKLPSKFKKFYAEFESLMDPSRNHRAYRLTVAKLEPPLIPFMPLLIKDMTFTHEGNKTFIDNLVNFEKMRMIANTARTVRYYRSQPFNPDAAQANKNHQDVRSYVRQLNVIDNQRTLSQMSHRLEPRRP
# Chain of Lysosomal acid glucosylceramidase (Homo sapiens) (P04062 whole entry, looked up): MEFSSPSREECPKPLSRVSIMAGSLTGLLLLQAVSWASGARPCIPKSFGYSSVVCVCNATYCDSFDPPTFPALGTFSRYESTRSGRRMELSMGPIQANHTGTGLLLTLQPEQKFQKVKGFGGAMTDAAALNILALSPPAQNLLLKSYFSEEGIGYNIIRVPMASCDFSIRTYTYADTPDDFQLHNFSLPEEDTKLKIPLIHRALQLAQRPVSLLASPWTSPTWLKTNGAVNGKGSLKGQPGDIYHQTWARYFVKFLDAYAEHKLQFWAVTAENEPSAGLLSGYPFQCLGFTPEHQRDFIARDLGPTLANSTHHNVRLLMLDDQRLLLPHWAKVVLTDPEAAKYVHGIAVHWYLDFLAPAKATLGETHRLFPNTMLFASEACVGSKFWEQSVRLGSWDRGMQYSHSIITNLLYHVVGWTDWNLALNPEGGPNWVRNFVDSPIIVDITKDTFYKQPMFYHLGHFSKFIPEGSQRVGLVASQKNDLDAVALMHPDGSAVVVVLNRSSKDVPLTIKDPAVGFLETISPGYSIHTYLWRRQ
# Chain of 3',5'-cyclic-AMP phosphodiesterase 4B (Homo sapiens) (Q07343 whole entry, looked up): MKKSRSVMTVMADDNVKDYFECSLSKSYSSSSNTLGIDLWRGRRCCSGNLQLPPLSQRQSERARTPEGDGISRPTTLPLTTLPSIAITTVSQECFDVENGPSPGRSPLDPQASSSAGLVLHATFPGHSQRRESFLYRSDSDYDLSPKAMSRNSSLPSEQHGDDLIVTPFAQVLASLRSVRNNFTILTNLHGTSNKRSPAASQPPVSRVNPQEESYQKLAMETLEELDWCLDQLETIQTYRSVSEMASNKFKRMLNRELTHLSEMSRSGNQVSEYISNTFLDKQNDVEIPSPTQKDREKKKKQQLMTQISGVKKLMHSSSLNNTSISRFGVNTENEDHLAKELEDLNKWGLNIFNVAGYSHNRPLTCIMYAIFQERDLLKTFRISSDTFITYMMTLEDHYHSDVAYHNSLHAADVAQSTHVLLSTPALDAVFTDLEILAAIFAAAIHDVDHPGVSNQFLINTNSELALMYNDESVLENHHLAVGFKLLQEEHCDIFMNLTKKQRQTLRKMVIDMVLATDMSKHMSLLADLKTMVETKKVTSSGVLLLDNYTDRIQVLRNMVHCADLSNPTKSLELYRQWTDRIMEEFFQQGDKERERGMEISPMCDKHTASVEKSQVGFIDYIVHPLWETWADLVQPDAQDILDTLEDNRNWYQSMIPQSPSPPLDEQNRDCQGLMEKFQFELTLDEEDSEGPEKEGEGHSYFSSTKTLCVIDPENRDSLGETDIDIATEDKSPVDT
smiles,measurement,setting,value
COc1ccccc1-c1cc(NCc2cccc(C)c2)ncn1,Potency,[1],> 11.4 µM (inactive)
same,"activity change, negative = inhibition",[2],-9.64% (inactive)
same,Potency,[3],1.58 µM (active)
same,"activity change, negative = inhibition",[4],1.95% (inactive)
same,"activity, negative = inhibition",[5],-2.82% (inactive)
same,Potency,[6],> 46 µM (inactive)
same,outcome,[7],inactive
same,Potency,[8],6.31 µM (active)
same,Potency,[9],inactive
same,"activity change, negative = inhibition",[10],-23.2% (inactive)
same,max response,[10]; [21],4.86%
same,max response,[10]; [22],-16.7%
same,Potency,[11],35.5 µM (active)
same,Potency,[12],inactive
same,Potency,[13],inactive
COc1ccccc1CNc1ccnc(-c2ccc3c(c2)OCO3)n1,"activity change, negative = inhibition",[2],-17.7% (inactive)
same,Potency,[3],0.631 µM (active)
same,"activity change, negative = inhibition",[4],-13.2% (inactive)
same,"activity, negative = inhibition",[5],-21.3% (inactive)
same,Potency,[6],> 46 µM (inactive)
same,Potency,[14],> 46 µM (inactive)
same,outcome,[7],inactive
same,Potency,[8],1.58 µM (active)
same,Potency,[9],inactive
same,"activity change, negative = inhibition",[10],9.28% (inactive)
same,max response,[10]; [21],-12.3%
same,max response,[10]; [22],-4.95%
same,Potency,[12],inactive
same,outcome,[15],inactive
same,outcome,[16],inactive
same,Potency,[13],17.5 µM (active)
CN(C)c1ncc2nc(-c3cc(F)cc(F)c3)c(=O)n(C[C@H]3CCCO3)c2n1,Potency,[1],> 11.4 µM (inactive)
same,"activity change, negative = inhibition",[2],19.6% (inactive)
same,Potency,[3],0.0794 µM (active)
same,"activity change, negative = inhibition",[4],9.35% (inactive)
same,"activity, negative = inhibition",[5],29.3% (inactive)
same,Potency,[6],> 9.22 µM (inactive)
same,Potency,[14],> 46 µM (inactive)
same,outcome,[7],inactive
same,Potency,[17],inactive
same,"activity change, negative = inhibition",[10],7.12% (inactive)
same,max response,[10]; [21],15.3%
same,max response,[10]; [22],23.7%
same,Potency,[18],inactive
same,Potency,[11],inactive
same,Potency,[19],inactive
same,Potency,[20],inactive
same,Potency,[12],inactive
